Bioassay records as filed in PubChem BioAssay.
Most compounds without a hit are left out; they make up all but 0.58% or so of the library.
Epigenetic derep: Quantitative High-Throughput Screen for Regulators of Epigenetic Control. murine LDR cells, GFP reporter derepression, 30 h. Potency, µM (titrated, usually from 53.9 µM), without a hit: top-dose GFP activation, usual class: activators. 280,000 compounds, 0.2% hits. AID 1865, 2009; further: potency means the concentration at half of the fitted maximal effect; % of control where 0% means no effect; nearly all actives have a fitted effect of over 60% in size
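Readout is the number of GFP-expressing murine LDR cells, counted by cytometry following washing. Cells were treated with compound for 30 h at 37 C; the stably integrated CMV-GFP locus is normally silent.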
IL-2 act: qHTS of IL-2 Activators; IL-2 activation reporter assay, cell-based qHTS; stimulated with anti-CD3/CD4/CD28 beads; in transgenic mouse T cells; activation, % (series mostly up to about 46 µM); 360,000 compounds, 0.065% hits; AID 652025, 2013; in the data active means activation above about 50%; inconclusive means mostly about 30% to 49%; further: 0% is about no effect
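Using fluorescent plate cytometry, EGFP and DsRed are detected in transgenic mouse T cells stimulated 18 h at 37 degrees C with antibody-coated beads after 60 min compound pretreatment.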
B2AR arrestin: qHTS assay of beta-arrestin-biased ligands of beta2-adrenergic receptor. Beta-2 adrenergic receptor (Homo sapiens), P07550. 330,000 compounds, 0.02% hits. beta-arrestin recruitment to beta2AR, cell-based reporter. AID 492947, 2010. Potency, µM (titrated, usually from 46.1 µM), for inactives: at the top dose activation, actives largely listed as activators;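 further: potency means the concentration at half of the fitted maximal effect; 0% = DMSO controls and full agonism = EC100 isoproterenol or metaproterenol; nearly all actives have a fitted effect of over 65% in size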
PKM2 activator: qHTS Assay for Activators of Human Muscle isoform 2 Pyruvate Kinase; Pyruvate kinase PKM (Homo sapiens), P14618; purified PKM2, Kinase-Glo ATP luminescence, activation; response scale: 0% is enzyme alone, no compound; Potency, µM (series often up to 57.5 µM), without a hit: top-dose activation, usual class: activators; 260,000 compounds, 0.34% hits; further: potency means the concentration at half of the fitted maximal effect; on the % scale 0 is the no-effect control and ±100 the full control effect; nearly all actives have a fitted effect of over 55% in size
Target sequence (P14618 whole entry, looked up, canonical isoform): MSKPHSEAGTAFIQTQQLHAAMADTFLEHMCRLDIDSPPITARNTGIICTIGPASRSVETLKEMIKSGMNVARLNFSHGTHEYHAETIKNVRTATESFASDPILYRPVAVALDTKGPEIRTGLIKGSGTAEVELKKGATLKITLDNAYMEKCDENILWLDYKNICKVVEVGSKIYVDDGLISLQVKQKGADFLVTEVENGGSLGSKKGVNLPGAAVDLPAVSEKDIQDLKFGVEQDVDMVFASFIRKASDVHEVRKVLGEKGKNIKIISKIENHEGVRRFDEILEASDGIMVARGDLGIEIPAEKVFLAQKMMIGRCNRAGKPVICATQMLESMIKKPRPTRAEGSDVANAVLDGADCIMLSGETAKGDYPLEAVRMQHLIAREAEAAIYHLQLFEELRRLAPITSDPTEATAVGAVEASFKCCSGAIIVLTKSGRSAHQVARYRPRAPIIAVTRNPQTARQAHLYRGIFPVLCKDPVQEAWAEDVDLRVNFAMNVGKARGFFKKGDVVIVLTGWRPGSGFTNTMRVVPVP
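Kinase-Glo luminescence reports ATP generated from ADP (0.1 mM) and PEP (0.5 mM) by purified hPK-M2 after 1 h at room temperature, pH 7.2 imidazole buffer; intermediate enzyme activity allows detecting inhibitors and activators.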
PINK1 expr mod: A Quantitative High throughput Screen to Identify Chemical Modulators of PINK1 Expression; PINK1 immunofluorescence, high-content cytometry, 24 h; Potency, µM (titrated, usually from 76.6 µM), without a hit: at the highest dose activation (PINK1 increase), hits mostly activators; 410,000 compounds, 0.2% hits; active means well fitted activation curve with a large enough effect; inconclusive means small, poorly fitted or top-dose-only effect; cell line not stated here; further: potency means the concentration at half of the fitted maximal effect; % of control where 0% means no effect; nearly all actives have a fitted effect of over 65% in size
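Stable cell line, 250 cells/well, 12 h attachment; compounds pinned at 5 concentrations, 24 h; CCCP control. Fixed with nuclear dye, primary antibodies 12 h at 10 degrees C, secondary plus cell stain; laser-scanning cytometer read.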
The depositor's hits bear a star; [ ] = another dose, or the depositor's remark. Unless noted, the call rests on the fitted dose curve; in most records, active means well fitted curve in the direction sought with a large enough effect; inconclusive means small, poorly fitted or top-dose-only effect, or another doubt; inactive means no such curve, though single readings can be large; an effect the other way counts as inactive or inconclusive.

For O=S(=O)(c1cnc(Cl)c(Cl)c1)N1CCCc2ccccc21 the results were Epigenetic derep 1%, IL-2 act -4, B2AR arrestin -2%, PKM2 activator -14% and PINK1 expr mod -1%.
`Cc1cc(C)n(-c2cc(N3CCN(S(=O)(=O)c4ccc(C)c(C)c4)CC3)ccc2[N+](=O)[O-])n1` gave Epigenetic derep -2%, IL-2 act 0, B2AR arrestin 0%, PKM2 activator 5% and PINK1 expr mod 1%.
`Cc1ccc(NC(=O)c2ccccc2NS(=O)(=O)c2ccc(Cl)s2)cc1` gave Epigenetic derep -1%, IL-2 act -1, B2AR arrestin 0%, PKM2 activator -2% and PINK1 expr mod 20µM*.
For Cc1cc(C)n(CC(=O)N2CCC(n3c(C(C)C)nc4cccnc43)CC2)n1 the results were PINK1 expr mod -1%.
COc1ccc(NS(=O)(=O)c2cc([N+](=O)[O-])ccc2N/N=C\c2c(C)[nH]c3ccccc23)cc1 was read as Epigenetic derep 10µM*, IL-2 act 4, B2AR arrestin 0%, PKM2 activator 4% and PINK1 expr mod 3%.
`COc1cccc(CNC(=O)c2c(OC)cc(=O)n3c2CCN(C(=O)C2=C(C)OCCO2)CC3)c1` gave PINK1 expr mod -1%.
For COc1ccc2c(c1)c(/C=C/c1cc[n+](C)cc1)cn2C the results were IL-2 act 238*, B2AR arrestin 0% and PINK1 expr mod 7%.
Screening COc1ccc(CCNC(=O)CSc2ccc3ccccc3c2)cc1OC returned Epigenetic derep 1%, IL-2 act -4, B2AR arrestin 0%, PKM2 activator 0% and PINK1 expr mod 0%.
`COc1cc(OC)c(OC)cc1CN1CCOc2ccc(CN3CCN(C(C)=O)CC3)cc2C1` gave PINK1 expr mod 0%.
O=c1c[n+]([O-])c2ccccc2n1OCc1c(F)cccc1F was read as Epigenetic derep 13µM*, IL-2 act 0, B2AR arrestin 0%, PKM2 activator 15% and PINK1 expr mod 0%.
For Clc1cccc(Cl)c1CNC1CCCC1 the results were Epigenetic derep 4%, IL-2 act 104*, B2AR arrestin -1%, PKM2 activator -17% and PINK1 expr mod 3%[38.3 µM].
Screening COc1ccc(S(=O)(=O)N2CCN(C(=O)Cc3cccs3)CC2)cc1 returned Epigenetic derep 0%, IL-2 act 0, B2AR arrestin 0%, PKM2 activator inconclusive and PINK1 expr mod 1%.
COc1nc(-c2ccccc2)ncc1S(=O)(=O)c1ccccc1 was read as Epigenetic derep 2%, IL-2 act -1, B2AR arrestin 0%, PKM2 activator 16µM* and PINK1 expr mod 4%.
Screening Cc1cc(C)c2c(=O)n(CC(=O)N3CCC(Cc4ccccc4)CC3)sc2n1 returned Epigenetic derep inconclusive, B2AR arrestin 0% and PKM2 activator 1.6µM*.
For COC(=O)c1c(NC(=O)CC2Nc3ccccc3NC2=O)sc(C)c1C (centres undefined) the results were Epigenetic derep -1%, IL-2 act 185*, B2AR arrestin 0%, PKM2 activator 0% and PINK1 expr mod inconclusive.
c1coc(-c2ccccc2CN2CCOc3ccc(CN4CCOCC4)cc3C2)c1 was read as PINK1 expr mod 1%.
`CCCCCCN1C=CC(=C/C=C(\C#N)C(=O)OCC)C=C1` gave Epigenetic derep 10µM*, IL-2 act 1, B2AR arrestin 0%, PKM2 activator -3% and PINK1 expr mod 13µM*.
`COCCn1c(SCc2ccc(F)cc2)nc2c1c(=O)[nH]c(=O)n2C` gave IL-2 act 0, B2AR arrestin 0%, PKM2 activator -3%[11.5 µM] and PINK1 expr mod 1%.
`O=S(=O)(c1cnc(Cl)c(Cl)c1)N1CCc2ccccc21` gave Epigenetic derep 0%, IL-2 act 0, B2AR arrestin 5%, PKM2 activator 3.5µM* and PINK1 expr mod -1%.
`NC1=NC(=O)/C(=C/c2ccc(-c3ccc(S(N)(=O)=O)cc3)o2)S1` gave IL-2 act 3, B2AR arrestin 0%, PKM2 activator 27% and PINK1 expr mod 32µM*.
`O=C(c1ccc(NS(=O)(=O)c2cccs2)cc1)N1CCN(c2ccccc2Cl)CC1` gave Epigenetic derep 0%, IL-2 act -1, B2AR arrestin 0%, PKM2 activator 6.3µM* and PINK1 expr mod -1%.
O=C(O)c1cccc(Cn2c(Cl)c(/C=N/NC(=O)c3cc4ccccc4cc3O)sc2=O)c1 was read as Epigenetic derep -2%, IL-2 act 0, B2AR arrestin 0%, PKM2 activator 32µM* and PINK1 expr mod 0%.
`COc1cc(CNc2cccc3[nH]c(C(F)(F)F)nc23)cc(OC)c1` gave IL-2 act 0, B2AR arrestin 0% and PINK1 expr mod 32µM*.
`O=C(CSc1nc2ccccc2c(=O)n1Cc1ccccc1)NCc1ccco1` gave Epigenetic derep 0%, IL-2 act -2, B2AR arrestin 0%, PKM2 activator 1% and PINK1 expr mod 5.6µM*.
`Cc1ccc(-c2cc(-c3ccc4c(c3)OCO4)c(C#N)c(N)n2)o1` gave Epigenetic derep -4%, IL-2 act 3, B2AR arrestin 1%, PKM2 activator 10µM* and PINK1 expr mod 7%.
For COc1ccccc1C1CN(CC(=O)N2CCC(C(O)c3ccccn3)CC2)Cc2ccccc2O1 (centres undefined) the results were PINK1 expr mod 1%.
For Cc1nc(C)c(CC(=O)N2CCOc3ccc(CN4CCN(c5ccccn5)CC4)cc3C2)s1 the results were PINK1 expr mod 0%.
For Cc1cc(C)c(C#N)c(SCCS(=O)(=O)c2ccc(C(C)(C)C)cc2)n1 the results were Epigenetic derep -1%, IL-2 act -3, B2AR arrestin 0%, PKM2 activator 5% and PINK1 expr mod 2%.
For Cc1cc(NC(=O)CSc2nnc(-c3ccoc3C)o2)no1 the results were Epigenetic derep -1%, IL-2 act -3, B2AR arrestin inconclusive, PKM2 activator 16µM* and PINK1 expr mod 3%[38.3 µM].
COCCCn1c(=O)/c(=C\c2ccccc2OC(F)F)s/c1=C(/C#N)C(N)=O was read as Epigenetic derep inconclusive, IL-2 act 0, B2AR arrestin 0%, PKM2 activator 3% and PINK1 expr mod 35µM*.
CCC(COC)NC(=O)c1cnn(-c2ncc3c(n2)-c2ccccc2CCC3)c1C (centres undefined) was read as PINK1 expr mod 0%.
CCCSc1nnc(NC(=O)Nc2ccccc2)s1 was read as Epigenetic derep 0%, IL-2 act 1, B2AR arrestin 0%, PKM2 activator 8% and PINK1 expr mod 45µM*.
Screening Nc1c2c(nc3ccn(-c4ccccc4)c(=O)c13)CCCCC2 returned Epigenetic derep 1%, IL-2 act 0, B2AR arrestin 0%, PKM2 activator -1% and PINK1 expr mod -1%.
For C/C(=C\c1ccc(C)o1)C(=O)c1c(C)cc(C)[nH]c1=O the results were Epigenetic derep -4%, IL-2 act 0, B2AR arrestin 0%, PKM2 activator 10µM* and PINK1 expr mod 1%.
